This is a sample that favours compounds with a hit; in the whole collection about 7.3% have one here.
Tau fibril ThT: inhibitors of human tau fibril formation, thioflavin T binding. P10636. recombinant tau K18 P301L, heparin-induced fibrillization, ThT fluorescence. Potency, µM (highest dose often 57.4 µM), hits mostly inhibitors. 2.1% of 270,000 active. AID 1460; also: nearly all actives have a fitted effect of over 55% in size
Target sequence (P10636 561-689 P618L limits assumed): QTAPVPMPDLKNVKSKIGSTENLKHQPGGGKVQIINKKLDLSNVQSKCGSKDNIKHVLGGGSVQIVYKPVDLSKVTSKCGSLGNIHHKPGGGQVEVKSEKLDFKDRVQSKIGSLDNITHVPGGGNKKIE
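Fibril formation assay: tau K18 P301L at 15 uM with trace Alexa 594 label, heparin inducer 20 uM, pH 7 sodium acetate buffer, 37 C for 6 hr; endpoint ThT signal.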
Tau fibril FP: blocks human tau fibril formation measured by polarization; K18 P301L tau heparin fibrillization, Alexa594 FP, 6 h; Potency, µM (titrated, usually from 57.7 µM), usual class: inhibitors; 0.39% of 280,000 active; also: nearly all actives have a fitted effect of over 55% in size
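Quantitative HTS format: compounds meet 15 uM recombinant K18 P301L tau and Alexa 594-tau tracer in 100 mM sodium acetate pH 7; 20 uM heparin triggers fibrillization at 37 C over 6 hr; FP gives the signal.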
VP16 counter: counter-screen for ROR gamma inhibitors: Gal4-VP16 reporter | Potency, µM (titrated, usually from 53.6 µM), hits mostly inhibitors | AID 2546 | Drosophila S2 Gal4-VP16 UAS-luciferase, luminescence, 20 h | 3.5% of 310,000 active;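 also: Gal4-VP16 expression switched on by copper sulfate through the metallothionein promoter; nearly all actives have a fitted effect of over 50% in size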
RORg inh: blocks mouse ROR gamma transcriptional activity; P51450; Drosophila S2 Gal4-RORgamma UAS-luciferase reporter, 20 h; Potency, µM (series often up to 53.6 µM), most hits filed as inhibitors; 5.4% of 310,000 active; AID 2551; also: nearly all actives have a fitted effect of over 60% in size
Target sequence (P51450 whole entry, looked up, the tested form may be a part): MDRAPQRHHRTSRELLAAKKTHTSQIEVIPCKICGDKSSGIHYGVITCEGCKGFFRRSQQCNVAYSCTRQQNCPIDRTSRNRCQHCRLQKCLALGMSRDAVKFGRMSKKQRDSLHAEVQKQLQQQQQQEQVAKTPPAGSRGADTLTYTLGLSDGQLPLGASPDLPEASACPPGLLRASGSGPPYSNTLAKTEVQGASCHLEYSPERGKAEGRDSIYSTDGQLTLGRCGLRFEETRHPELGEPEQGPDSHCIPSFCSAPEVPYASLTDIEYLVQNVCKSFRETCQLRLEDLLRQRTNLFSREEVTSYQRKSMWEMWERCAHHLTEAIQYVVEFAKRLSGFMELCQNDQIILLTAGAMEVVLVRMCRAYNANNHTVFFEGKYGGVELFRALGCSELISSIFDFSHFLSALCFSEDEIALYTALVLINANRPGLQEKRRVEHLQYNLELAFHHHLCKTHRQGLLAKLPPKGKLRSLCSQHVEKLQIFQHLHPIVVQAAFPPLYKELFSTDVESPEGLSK
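A Gal4/UAS one-hybrid system in insect cells: metallothionein-promoter Gal4–ROR gamma fusion plus Photinus luciferase reporter. Copper sulfate 700 uM final, 20 hr ambient incubation, luminescent detection after 10 min with reagent.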
Tau fluor counter: counter-screen for tau fibril formation inhibitors; tau K18 P301L Alexa594 fluorescence, heparin fibrillization; Potency, µM (top dose mostly 57.7 µM); 0.93% of 280,000 active; AID 1463; also: nearly all actives have a fitted effect of over 55% in size
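Human tau K18 P301L (15 uM unlabeled, 0.24 uM Alexa 594-labeled) in 100 mM sodium acetate pH 7 with 20 uM heparin, 6 hr at 37 C. ThT 30 uM added, 1 hr ambient; Alexa 594 FP and total fluorescence read at 555/632 nm.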
A number is an active result; – = inactive; ? = inconclusive; · = not tested or not shown; [ ] = another dose, or the depositor's remark. Calls follow the shape of the dose curve; as a rule, active = well fitted curve in the direction sought with a large enough effect; inconclusive = small, poorly fitted or top-dose-only effect, or another doubt; inactive = no such curve, though single readings can be large; an effect the other way counts as inactive or inconclusive.

SMILES	Tau fibril ThT	Tau fibril FP	VP16 counter	RORg inh	Tau fluor counter
CC(=O)Nc1ccc(S(=O)(=O)Nc2cccc(-c3ccc(N4CCCCCC4)nn3)c2)cc1	–	?	·	·	?
COC(=O)Nc1ccc(Cl)c(Cl)c1	·	·	–	–	·
O=C1N/C(=N\N=C\c2ccccn2)SC1Cc1cccc(SC(F)F)c1 (configuration not stated)	–	–	3.16µM	1.78µM	–
O=C(NCCCN1CCCC1=O)C1CCC(CNS(=O)(=O)c2ccc(Cl)cc2)CC1 (configuration not stated)	·	·	–	–	·
O=C(Cc1cccc2ccccc12)Nc1ccc(OC(F)F)c(Cl)c1	–	?	–	?	?
COCC(=O)N1CCc2nc(-c3ccc(OC)cc3C)c3c(c2C1)CO[C@@H](c1ccccc1)C3	–[11.5 µM]	–[11.6 µM]	·	·	–[11.6 µM]
CC1CCN(c2ncnc3c2cnn3-c2ccccc2)CC1	?	–	?	?	–
CCc1nnc(SCC(=O)Nc2ccc(F)cc2)o1	·	·	–	–	·
Cc1ccc(Nc2nc(N)c([N+](=O)[O-])c(NCc3ccco3)n2)cc1C	16µM	?	–	?	28µM[quencher]
c1ccc(-c2nc3nonc3nc2-c2ccccc2)cc1	–	–	?	11.2µM	–
NS(=O)(=O)c1ccc(CCNCc2ccccc2OCc2ccc(Cl)cc2)cc1	·	·	–	–[1.91 µM]	·
COc1ccc(C(NC(C)=O)c2cc(Cl)c3cccnc3c2O)cc1OC (configuration not stated)	–	–	–	3.98µM	–
O=S(=O)(Nc1ncccn1)c1ccc(NC(=S)NCc2ccco2)cc1	–	–	–	–	–
COCCNC(=S)NN=C1CCC(c2ccccc2)CC1 (configuration not stated)	–	–	–	–	–
O=C(CCn1[nH]c(=O)c2ccccc2c1=O)OC1CCCCC1	–	–	22µM	?	–
CCOC(=O)C1=C(NC(=S)NC(=O)c2ccccc2)c2ccccc2CC1C(C)C (configuration not stated)	–	–	–[0.365 µM]	4µM	–
O=C(COC(=O)[C@H](Cc1ccccc1)NC(=O)c1ccco1)NCc1ccccc1	–	–	–	–	–
COc1cccc(Cn2c(=O)c(-c3cccs3)nc3cnc(Nc4ccccc4)nc32)c1	·	·	–	?	·
CCC(C)[C@H]1CNC(=S)N1CCC12CC3CC(CC(C3)C1)C2 (some centres not stated)	–	–	2.8µM	0.89µM	–
O=C(NNC(=S)NC(=O)c1cccnc1)c1ccc(Cl)cc1	–	–	?	10µM	–
O=C(COc1ccccc1F)c1ccc(O)cc1O	–	–	?	3.16µM	–
O=C(CCN1C(=O)c2ccccc2C1=O)NC(=S)Nc1ccccc1Cl	–	–	?	?	–
CCOC(=O)c1cnc2ccccc2c1Nc1ccc(N2CCOCC2)cc1	?	–	·	·	–
FC(F)Oc1ccc(NC(=S)NCc2ccccc2)cc1Cl	–	?	?	14µM	?
Cc1oc(-c2ccc(C(=O)Nc3ccccc3F)cc2)nc1COc1ccccc1	–	–	·	·	–
SMILES	Tau fibril ThT	Tau fibril FP	VP16 counter	RORg inh	Tau fluor counter
COc1ccc(-c2cc(-c3ccc(OC)cc3)[nH]n2)cc1	?	–	2µM	1.3µM	?
Cc1cc(C)cc(NC(=O)Nc2ccc3c(c2)N(C)C(=O)CS3)c1	–	?	–	–	11.2µM[quencher]
CCOc1cccc(-c2c(C(=O)N/N=C/c3ccoc3)nnn2-c2nonc2N)c1	·	·	?	10µM	·
CCC(=O)NC(c1ccc(OC)c(OC)c1)c1cc(Cl)c2cccnc2c1O (configuration not stated)	–	–	–	–	–
COc1ccc(-c2cn[nH]c2-c2ccc(OCc3ccc(F)cc3)cc2O)cc1OC	–	?	3.5µM	1.6µM	8.9µM[quencher]
COc1ccccc1NC(=O)Cn1c(=O)n(Cc2ccco2)c(=O)c2oc3ccccc3c21	–	?	·	·	–
CC(C)C[C@H](NC(=O)c1nc[nH]c1C(=O)N[C@@H](CC(C)C)C(=O)OCc1ccccc1)C(=O)OCc1ccccc1	·	·	?	7.1µM	·
O=C(CSC(=S)N1CCOCC1)Nc1nc(=O)c2ccccc2s1	–	?	10µM	12.6µM	–
COc1ccc(NC(=S)NCCc2c(C)[nH]c3ccc(OC)cc23)cc1	?	–	?	5.62µM	?
CSc1ncc2c(n1)-c1ccccc1N(Cc1ccccc1C)S2(=O)=O	–	–	·	·	–
Cn1ccnc1SCC(=O)N(C1CCCCC1)C1CCCCC1	–	–	?	11.2µM	–
Cc1cc(C)c(NC(=O)c2ccc(S(=O)(=O)N(C)C)cc2)c(C)n1	–	–	–	–	–
COC(=O)c1ccccc1NC(=O)c1ccc2c(Cl)c3c(nc2c1)CCCC3	–	–	·	·	–
COc1ccc(-c2oc3ncn4nc(COc5ccc(Cl)cc5)nc4c3c2-c2ccc(OC)cc2)cc1	–	?	·	·	–
c1nc2nc(Nc3ccc(N4CCOCC4)cc3)nc(NC3CCCCC3)c2[nH]1	·	·	?	–	·
CCN(CC(=O)Nc1sc2c(c1C#N)CCC(C)C2)CC(=O)NC1CCS(=O)(=O)C1 (configuration not stated)	–	–	–	?	–
CCOC(=O)c1c(C)[nH]c(C(=O)N/N=C/c2cc([N+](=O)[O-])ccc2O)c1C	·	·	?	2.2µM	·
O=C(NC(=S)NN1CCCCC1c1cccnc1)c1ccc(Br)cc1 (configuration not stated)	–	–	1.4µM	1.1µM	–
COc1ccc(C2CC(c3ccc(Cl)cc3Cl)Nc3nc(N)nn32)cc1 (configuration not stated)	–	–	4.5µM	5.6µM	–
Cc1ccc(NC(=O)c2cccc(C(=O)Nc3ccc(C)c(C)c3)n2)cc1C	·	·	–	–	·
Cc1cc(-c2ccccc2)nc2c(Br)c(=O)[nH]n12	10µM	?	–	–	–
Cc1[nH][nH]c(=O)c1C(c1c(C)[nH][nH]c1=O)c1cn(Cc2ccc(Cl)c(Cl)c2)c2ccccc12	10µM	?	?	–	?
COc1ccc(C(=O)Nc2ccc(CN3CCOCC3)cc2)cc1Br	·	·	–	–	·
COc1ccc(NC(=O)CN(c2cc(C)cc(C)c2)S(=O)(=O)c2c(C)noc2C)cc1Cl	–	?	·	·	?
Cc1cccc(NC(=S)NCCC(c2ccccc2)c2ccccc2)c1	–	?	7.1µM	4µM	?
C=CCn1c(O)c(N=NC(=S)Nc2ccc(OC)c(Cl)c2)c2ccccc21	?	–	4µM	2.8µM	?
